# In the library only some 10% were active in any assay of this set; here they are far more common.
# G9a block: blocks human histone lysine methyltransferase G9a | Potency, µM (titrated, usually from 102 µM), usual class: inhibitors | Q96KQ7 | G9a H3K9 monomethylation, AlphaScreen, 2 h | hit rate 8.8% among 350,000; also: nearly all actives have a fitted effect of over 75% in size
#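 AlphaScreen detection with an anti-monomethyl H3K9 antibody quantified product after a 2 h room-temperature reaction containing 500 nM biotinylated H3K9 peptide, 20 µM SAM and 20 nM enzyme, which had been preincubated 15 min with compound.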
# JMJD2A Tudor: inhibitors of human JMJD2A Tudor domain; hit rate 4.4% among 390,000; AlphaScreen JMJD2A-Tudor / H3K4me3 peptide binding; Potency, µM (titrated, usually from 114 µM), usual class: inhibitors; O75164; also: nearly all actives have a fitted effect of over 50% in size
# Six1-Eya2 blk: Six1/Eya2 interaction inhibition. hit rate 0.56% among 360,000. activity change, % (test concentration not listed). AlphaScreen GST-Six1/His-Eya2 binding, biochemical; active compounds read low. Q15475+O00167. AID 651725; in the data active = activity change below about -65%; inconclusive = mostly about -30% to -63%
# Target sequence (O00167 whole entry, looked up): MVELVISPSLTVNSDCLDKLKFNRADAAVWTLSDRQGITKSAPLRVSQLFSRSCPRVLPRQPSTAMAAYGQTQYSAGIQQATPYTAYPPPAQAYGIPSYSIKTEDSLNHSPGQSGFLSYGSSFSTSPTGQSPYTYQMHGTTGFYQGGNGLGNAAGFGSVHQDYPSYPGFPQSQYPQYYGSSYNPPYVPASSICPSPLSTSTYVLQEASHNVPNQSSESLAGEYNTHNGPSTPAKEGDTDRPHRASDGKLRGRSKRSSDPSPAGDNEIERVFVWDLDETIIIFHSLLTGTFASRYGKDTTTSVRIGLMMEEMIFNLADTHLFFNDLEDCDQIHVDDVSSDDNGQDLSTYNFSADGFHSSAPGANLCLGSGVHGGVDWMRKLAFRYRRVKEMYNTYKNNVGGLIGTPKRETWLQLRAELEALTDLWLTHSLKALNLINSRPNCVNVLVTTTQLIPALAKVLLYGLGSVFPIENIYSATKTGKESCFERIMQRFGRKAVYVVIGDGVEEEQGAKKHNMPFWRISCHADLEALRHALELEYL
# Target sequence (Q15475 whole entry, looked up): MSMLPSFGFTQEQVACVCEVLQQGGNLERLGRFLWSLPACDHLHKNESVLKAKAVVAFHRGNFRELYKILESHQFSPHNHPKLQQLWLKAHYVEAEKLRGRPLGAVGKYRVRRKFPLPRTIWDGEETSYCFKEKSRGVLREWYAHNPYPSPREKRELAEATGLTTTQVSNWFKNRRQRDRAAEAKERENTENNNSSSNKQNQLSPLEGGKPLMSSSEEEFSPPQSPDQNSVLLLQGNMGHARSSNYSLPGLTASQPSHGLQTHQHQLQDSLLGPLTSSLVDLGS
#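 GST-Six1 + His-Eya2 (5X stock: 250/500 nM); Tris pH 8.0, 300 mM NaCl, 0.05% BSA, 0.02% Tween 20; GSH donor/Ni acceptor beads; 1 h 37 °C dark; AlphaScreen readout.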
# BAZ2B block: BAZ2B (human) inhibition | AlphaScreen BAZ2B-H3K14Ac peptide displacement | Potency, µM (series often up to 114 µM), hits mostly inhibitors | hit rate 4.4% among 360,000 | AID 504333; also: nearly all actives have a fitted effect of over 60% in size
#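 BAZ2B 50 nM plus b-H3(5-23)K14Ac 50 nM, PBS pH 7.4/0.01% Tween-20, 30 min RT; compound added (max 110 uM), 30 min RT; streptavidin donor/Ni-chelate acceptor beads 10 ug/mL final, 20 min dark; AlphaScreen read.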
# CtBP-E1A blk: blocks the CtBP interaction with E1A; AlphaScreen GST-E1A/His-CtBP binding, 1536-well; active compounds read low; activity change, % (test concentration not listed); hit rate 0.49% among 340,000; AID 651724; in the data active = activity change below about -65%; inconclusive = mostly about -30% to -63%
#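 Homogeneous bead-based format: GST-tagged E1A captured on glutathione donor beads, His-tagged CtBP on nickel acceptor beads; compounds precede bead addition by 2 h at 37 °C.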
# HP1b chromo inh: blocks HP1-beta chromodomain binding to methylated histone tails | AlphaScreen HP1-beta / biotin-H3K9me3 peptide binding | Potency, µM (highest dose often 114 µM), usual class: inhibitors | hit rate 0.56% among 390,000 | AID 540317; also: nearly all actives have a fitted effect of over 70% in size
#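 Compound inhibition of the preformed complex between 50 nM HP1-beta and 50 nM biotinylated H3K9me3 peptide was read by AlphaScreen. Buffer was PBS pH 7.4 with 0.01% Tween-20. Incubations ran 30 min at room temperature, with 10 ug/mL donor/acceptor beads.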
# Numbers stand for hits; n = inactive; u = inconclusive; x = not tested or not shown; ! = repeats disagree; [ ] = another dose, or the depositor's remark. Unless noted, calls follow the shape of the dose curve; as a rule, active = well fitted inhibition curve with a large enough effect; inconclusive = small, poorly fitted or top-dose-only effect; inactive = no such curve, though single readings can be large or run the other way.
SMILES,G9a block,JMJD2A Tudor,Six1-Eya2 blk,BAZ2B block,CtBP-E1A blk,HP1b chromo inh
CCCn1nnnc1NC(=O)c1cccs1,35µM,u,n,u,n,u
C=CCC1Cc2c(cccc2[N+](=O)[O-])C(CC=C)N1 (stereo not drawn),50µM,u,u,u,u,n
O=C(O)C(Cc1ccccc1)N1C(=O)/C(=C/c2cccs2)SC1=S (stereo not drawn),22µM,u,u,u,u,n
O=C(NNC(=O)C1C2C=CC(C2)C1C(=O)O)c1ccccc1 (stereo not drawn),n,n,n,n,n,n
CCOc1cc(N2CCOCC2)c(OCC)cc1NC(=O)CN1CCc2ccccc2C1,n[2.33 µM],1.41µM,u,20µM,u,u
Cc1cccc(OCC(=O)Nc2c(C(=O)N3CCN(c4ccccc4)CC3)oc3ccccc23)c1,u,n,x,n,x,n
Cc1ccc(S(=O)(=O)Oc2ccccc2/C=C2\SC(=O)NC2=O)cc1,50µM,n,n,u,n,n
Cc1ccc(-n2c(Cn3nc(C(F)F)cc3C(F)F)n[nH]c2=S)cc1,1.1µM,79µM,n,n,n,n
CCOC(=O)c1ccc(NC(=O)c2c(-c3c(F)cccc3Cl)noc2C)cc1,n,n,x,n,x,n
CN1C(=O)c2ccccc2Sc2ccc(NC(=O)NCc3cccc(Cl)c3)cc21,n,n,x,n,x,n
CCOC(=O)C1(C)/C(=N/Nc2cccc(Cl)c2)C(=O)C(=O)N1c1ccccc1 (stereo not drawn),u,28.2µM,n,u,n,u
CC(C)c1ccc(S(=O)(=O)c2cnc(SCC(=O)Nc3ccc(F)cc3F)nc2N)cc1,n,n,x,n,x,n
COc1ccc(C)cc1NC(=O)Cn1c(=O)nc(-c2ccccc2F)c2cc(Cl)ccc21,n,n,x,n,x,n
N#Cc1nc(Nc2ccc(C(F)(F)F)cc2)nc(NC2CCCC2)n1,x,n,x,x,x,x
CN(C)CCCN(Cc1cc2cc3c(cc2[nH]c1=O)OCO3)C(=S)Nc1cccc(Cl)c1,50µM,u,n,n,n,n
Cc1c(Cl)cccc1NC(=O)C(CCS(C)(=O)=O)N1Cc2ccccc2C1=O (stereo not drawn),n,n,x,n,x,n
Cc1nc(-c2ccc(Cl)cc2)sc1CCNC(=O)C(=O)Nc1ccc2c(c1)OCCO2,n,n,x,n,x,n
O=C(C[n+]1ccccc1)N/N=C/c1ccc(Cl)cc1,n[12.7 µM],u,n,50µM,n,n
CN(C)CCNCCCOc1ccccc1-c1ccccc1,8.91µM,x,x,39.8µM,x,x
O=C(Oc1cccc(C(=S)N2CCCCC2)c1)c1ccccc1,u,n,n,n,x,n
O=C(N/N=C/c1ccc(O)c(O)c1)c1cccc(S(=O)(=O)N2CCCCC2)c1,50.1µM,u,n,u,n,n
CC1(C)Cc2c(sc(NC(=O)C(=O)N3CCCC3)c2C(N)=O)CO1,50.1µM,n,n,n,n,n
O=C(CSc1ccsc1[N+](=O)[O-])Nc1cccc(F)c1,50µM,45µM,n,35µM,n,u
O=C(C[n+]1ccccc1)N/N=C/c1c(F)cccc1Cl,n,n,n,56µM,x,n
c1ccc(-c2c(-c3ccccc3)n(Cc3ccco3)c3ncnc(NCCCn4ccnc4)c23)cc1,u,45µM,u,32µM,u,u
SMILES,G9a block,JMJD2A Tudor,Six1-Eya2 blk,BAZ2B block,CtBP-E1A blk,HP1b chromo inh
CCc1ccc(C(O)(CC(C)C)C(CN2CCOCC2)c2ccccc2)cc1 (stereo not drawn),n,n,n,n,x,n
CN(C)Cc1nc2ccccc2c(=O)n1Cc1nc(-c2cccc([N+](=O)[O-])c2)cs1,u,u,n,n,n,u
Cc1ccc2scc(N3CCN(c4ccccc4)CC3)c(=O)c2c1,u,44.7µM,x,u,x,n
CCC(=O)C1=C(c2ccc(F)cc2)N(C(=O)CC)n2c(nnc2-c2ccc(OC)cc2)S1,n,n,x,n,x,n
CCn1nc([N+](=O)[O-])c(C(C#N)c2nc3cc(C(F)(F)F)ccc3s2)c(Cl)c1=O (stereo not drawn),11µM,28µM,u,11µM,n,22µM
CCCc1nnc(NC(=O)CCS(=O)(=O)Cc2ccccc2)s1,45µM,n,n,n,n,n
Cc1ccccc1C(=O)Nc1nnc(S(=O)(=O)N(C)Cc2ccc(Cl)cc2)s1,n,n,x,n,x,n
O=C(O)Cc1ccc(NC2(c3ccccc3)C(=O)c3ccccc3C2=O)cc1,n,n,x,n,x,n
Oc1ccc(Nc2nc3ccccc3n3cnnc23)cc1,n,n,x,n,x,n
CC(O)CSc1nc2c(c(=O)[nH]c(=O)n2C)n1CC(O)COc1ccccc1 (stereo not drawn),11.2µM,n,n,n,n,n
Cc1[nH]c2ccccc2c1Cc1n[nH]c(=S)n1C,2µM,6.31µM,n,n,n,n
CCOC(=O)c1c(S(=O)(=O)N2CCC(C(=O)N3CCN(c4cc(C)ccc4C)CC3)CC2)c(C)n(C)c1C,n,u,x,u,x,n
O=C(CCc1nc(-c2cccs2)no1)Nc1ccccc1[N+](=O)[O-],u,n,x,u,x,n
Cc1cc(C)c(OCC(=O)OCCNC(=O)c2cccnc2)c(C)c1,25µM,n,n,u,n,n
COc1ccc(S(=O)(=O)N(CC(=O)NCc2ccc(C)cc2)c2ccc(Cl)cc2)cc1,n,n,x,n,x,n
CSc1cccc(NC(=S)N2CCC(c3ccccc3)C2)c1 (stereo not drawn),n,n,n,n,n,n
FC(F)(F)c1ccccc1N/N=C/c1cccnc1,u,n,n,n,n,n
Cc1cnc(C(=O)N2CCc3c([nH]c4ccccc34)C2c2ccc(F)cc2)cn1 (stereo not drawn),x,u,n,28µM,x,n
S=C1SCN(Cc2ccccn2)CN1Cc1ccco1,2.2µM,6.3µM,-80,18µM,u,n
COc1cc(CNC(=O)OC2CC3CC2[C@H]2CCCCN2C3=O)cc(OC)c1 (stereo partly drawn),x,x,n,x,n,x
CCc1cccc(-n2nnc(-c3nsc(NC(=O)c4cccs4)n3)c2C)c1,n,n,x,n,x,n
NC(=O)CSc1nnc(-c2cccc(S(=O)(=O)N3CCOCC3)c2)n1C1CCCCCC1,n,u,n,n,n,n
COc1ccc(C(=O)Nc2cccc(-c3cn4ccsc4n3)c2)c(OC)c1,n,n,x,u,x,n
CCN(C(=O)CN1CCN(c2ccc(O)cc2)CC1)c1c(N)n(Cc2ccccc2)c(=O)[nH]c1=O,8.9µM,u,n,x,n,n
